Measurements as given in PubChem BioAssay AID1159580 (chemical genetic matrix, 2015).
Hit rate of the full screen: of about 5,500 compounds, about 2,000 (36%) were called active. Roughly 18% stayed inconclusive and do not appear here. Rule as the data show it: active = normalized growth mostly below about 0.91 (no sharp cut-off); inconclusive = no clear call, values can overlap the other calls; inactive = mostly above about 0.92. The list shows a part of the results.

Assay: chemical genetic growth profiling, strain panel (AID 1159580);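 also: tested at 20 µM; growth read once vehicle control cultures reached saturation at 30 °C; 1 = growth at the plate median or of vehicle wells; lower values mean less growth of the strain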
Conditions: growth OD

Measured: normalized growth

C=C(C)[C@H]1CC=C(C(=O)O)CC1
inactive: S. cerevisiae deletion strains, locus YKL160W, strain elf1, hits give low values 0.969 | S. cerevisiae deletion strains, locus YKL190W, strain CNB1, hits give low values 1.01 | S. cerevisiae deletion strains, locus YKR026C, strain gcn3, hits give low values 0.98 | S. cerevisiae deletion strains, locus YKR091W, strain srl3, hits give low values 0.995 | S. cerevisiae deletion strains, locus YLL001W, strain dnm1, hits give low values 0.944 | S. cerevisiae deletion strains, locus YLL026W, hits give low values 0.97 | S. cerevisiae deletion strains, locus YLL041C, strain sdh2, hits give low values 0.998 | S. cerevisiae deletion strains, locus YLR027C, strain aat2, hits give low values 0.933 | S. cerevisiae deletion strains, locus YLR039C, strain RIC1, hits give low values 0.971 | S. cerevisiae deletion strains, locus YLR058C, strain SHM2, hits give low values 0.996 | S. cerevisiae deletion strains, locus YLR102C, strain apc9, hits give low values 0.966 | S. cerevisiae deletion strains, locus YLR221C, strain rsa3, hits give low values 0.907 | S. cerevisiae deletion strains, locus YLR258W, strain gsy2, hits give low values 0.982 | S. cerevisiae deletion strains, locus YLR262C, strain YPT6 (second series), hits give low values 0.979 | S. cerevisiae deletion strains, locus YLR262C, strain YPT6, hits give low values 0.977 | S. cerevisiae deletion strains, locus YLR268W, strain sec22, hits give low values 0.948 | S. cerevisiae deletion strains, locus YLR320W, strain mms22, hits give low values 0.962 | S. cerevisiae deletion strains, locus YLR330W, strain CHS5, hits give low values 0.99 | S. cerevisiae deletion strains, locus YLR342W, strain FKS1 (second series), hits give low values 0.852 | S. cerevisiae deletion strains, locus YLR342W, strain FKS1, hits give low values 0.976 | S. cerevisiae deletion strains, locus YLR357W, strain rsc2, hits give low values 0.932 | S. cerevisiae deletion strains, locus YLR370C, strain arc18, hits give low values 0.989 | S. cerevisiae deletion strains, locus YLR371W, strain rom2, hits give low values 0.949 | S. cerevisiae deletion strains, locus YLR384C, strain iki3, hits give low values 0.986 | S. cerevisiae deletion strains, locus YLR418C, strain cdc73, hits give low values 0.982 | S. cerevisiae deletion strains, locus YML016C, strain PPZ1, hits give low values 1.02 | S. cerevisiae deletion strains, locus YML032C, strain rad52, hits give low values 0.919 | S. cerevisiae deletion strains, locus YML120C, strain ndi1, hits give low values 0.986 | S. cerevisiae deletion strains, locus YML124C, strain tub3, hits give low values 0.964 | S. cerevisiae deletion strains, locus YMR058W, strain fet3, hits give low values 0.96 | S. cerevisiae deletion strains, locus YMR078C, strain ctf18, hits give low values 0.956 | S. cerevisiae deletion strains, locus YMR125W, strain sto1, hits give low values 1.03 | S. cerevisiae deletion strains, locus YMR129W, hits give low values 0.991 | S. cerevisiae deletion strains, locus YMR205C, strain PFK2, hits give low values 1.02 | S. cerevisiae deletion strains, locus YMR223W, strain ubp8, hits give low values 0.917 | S. cerevisiae deletion strains, locus YMR231W, strain pep5, hits give low values 0.988 | S. cerevisiae deletion strains, locus YMR263W, strain SAP30, hits give low values 0.952 | S. cerevisiae deletion strains, locus YMR307W, strain GAS1, hits give low values 0.821 | S. cerevisiae deletion strains, locus YNL067W, strain RPL9B, hits give low values 0.908 | S. cerevisiae deletion strains, locus YNL071W, strain lat1, hits give low values 0.991 | S. cerevisiae deletion strains, locus YNL128W, strain TEP1, hits give low values 0.996 | S. cerevisiae deletion strains, locus YNL153C, strain GIM3, hits give low values 0.924 | S. cerevisiae deletion strains, locus YNL209W, strain ssb2, hits give low values 0.992 | S. cerevisiae deletion strains, locus YNL233W, strain BNI4, hits give low values 0.955 | S. cerevisiae deletion strains, locus YNL307C, strain MCK1, hits give low values 0.912 | S. cerevisiae deletion strains, locus YNL322C, strain KRE1 (second series), hits give low values 0.912 | S. cerevisiae deletion strains, locus YNL322C, strain KRE1, hits give low values 1 | S. cerevisiae deletion strains, locus YNR049C, strain mso1, hits give low values 0.971 | S. cerevisiae deletion strains, locus YNR052C, strain pop2, hits give low values 0.921 | S. cerevisiae deletion strains, locus YOL006C, strain TOP1, hits give low values 0.97 | S. cerevisiae deletion strains, locus YOL012C, strain htz1 1.09 | S. cerevisiae deletion strains, locus YOL147C, strain pex11, hits give low values 0.976 | S. cerevisiae deletion strains, locus YOR001W, strain rrp6, hits give low values 0.894 | S. cerevisiae deletion strains, locus YOR061W, strain CKA2, hits give low values 0.971 | S. cerevisiae deletion strains, locus YOR069W, strain VPS5, hits give low values 1 | S. cerevisiae deletion strains, locus YOR070C, strain gyp1, hits give low values 0.963 | S. cerevisiae deletion strains, locus YOR080W, strain dia2, hits give low values 0.971 | S. cerevisiae deletion strains, locus YOR083W, strain WHI5, hits give low values 0.934 | S. cerevisiae deletion strains, locus YOR106W, strain vam3, hits give low values 0.967 | S. cerevisiae deletion strains, locus YOR136W, strain idh2, hits give low values 0.966 | S. cerevisiae deletion strains, locus YOR144C, strain elg1, hits give low values 0.946 | S. cerevisiae deletion strains, locus YOR265W, strain rbl2, hits give low values 1.01 | S. cerevisiae deletion strains, locus YOR270C, strain vph1, hits give low values 0.959 | S. cerevisiae deletion strains, locus YOR290C, strain snf2, hits give low values 0.95 | S. cerevisiae deletion strains, locus YOR316C, strain cot1, hits give low values 0.978 | S. cerevisiae deletion strains, locus YPL051W, strain arl3, hits give low values 0.964 | S. cerevisiae deletion strains, locus YPL078C, strain atp4, hits give low values 0.959 | S. cerevisiae deletion strains, locus YPL106C, strain sse1, hits give low values 0.967 | S. cerevisiae deletion strains, locus YPL240C, strain hsp82, hits give low values 0.989 | S. cerevisiae deletion strains, locus YPL241C, strain CIN2, hits give low values 1.01 | S. cerevisiae deletion strains, locus YPR119W, strain clb2, hits give low values 0.981 | S. cerevisiae deletion strains, locus YPR167C, strain met16, hits give low values 0.929 | S. cerevisiae deletion strains, strain wtn01, hits give low values 0.904 | S. cerevisiae strains, strain wild type, hits give low values 0.999
active: S. cerevisiae deletion strains, locus YKL068W, hits give low values 0.858 | S. cerevisiae deletion strains, locus YKL085W, strain MDH1 (second series), hits give low values 0.84 | S. cerevisiae deletion strains, locus YKL085W, strain MDH1, hits give low values 0.84 | S. cerevisiae deletion strains, locus YKR001C, strain vps1, hits give low values 0.858 | S. cerevisiae deletion strains, locus YLR113W, strain HOG1, hits give low values 0.658 | S. cerevisiae deletion strains, locus YNL183C, strain NPR1, hits give low values 0.743 | S. cerevisiae deletion strains, locus YNL248C, strain rpa49, hits give low values 0.803 | S. cerevisiae deletion strains, locus YNL250W, strain rad50, hits give low values 0.852 | S. cerevisiae deletion strains, locus YNL271C, strain bni1, hits give low values 0.876 | S. cerevisiae deletion strains, locus YNL298W, strain CLA4, hits give low values 0.814 | S. cerevisiae deletion strains, locus YOR184W, strain ser1, hits give low values 0.862 | S. cerevisiae deletion strains, locus YOR231W, strain MKK1, hits give low values 0.761 | S. cerevisiae deletion strains, locus YPL256C, strain CLN2, hits give low values 0.71 | S. cerevisiae deletion strains, locus YPR141C, strain kar3, hits give low values 0.751 | S. cerevisiae deletion strains, locus YPR163C, strain tif3, hits give low values 0.911
